# PubChem BioAssay AID743279 (National Center for Advancing Translational Sciences (NCATS), 2014)
# Out of some 360,000 compounds screened, about 17,000 (4.7%) were called active. About 5% were inconclusive and are not listed. Cut-off read from the data, not from the text of the source: active = activity change below about -50%; inconclusive = mostly about -30% to -49%; inactive = weaker than that. This excerpt belongs to a sample that is enriched for actives.
# Assay: qHTS for Inhibitors of Inflammasome Signaling: IL-1-beta AlphaLISA Primary Screen
# Conditions: THP-1 LPS/ATP IL-1B secretion, 16 h; at 57.5 µM, hits give low values
# Method in brief: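 THP-1 cells pretreated 1 hr with compounds (up to 57.5 uM final), then stimulated with LPS (250 ng/mL final) plus ATP (1.25 mM final); secreted IL-1B measured by AlphaLISA after 16 hr, decreased signal indicating inhibition.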
# % is set by controls: 0 for no effect and ±100 for the full control effect.
row,Compound,activity change
1,O=C(O)c1ccc2c(c1)C(=O)N(c1ccc(/C=C/C(=O)c3ccccc3)cc1)C2=O,-154% (active)
2,O=c1[nH]c(=S)[nH]c(O)c1/C=C1\C=Nc2ccccc21,-3.38% (inactive)
3,CCC(C(=O)Nc1c(C)cccc1C)n1c(-c2cc(C)cs2)nc2ccccc21 (stereo not drawn),-9.28% (inactive)
4,CC(=O)c1c(C)[nH]c(C(=O)OCC(=O)Nc2c(C)n(C)n(-c3ccccc3)c2=O)c1C,30.6% (inactive)
5,CCOC(=O)C1=C(CSc2nnnn2C)N(C)C(=O)NC1c1ccccc1 (stereo not drawn),25.6% (inactive)
6,Cc1ccc(Cn2c(C)c3cnn(CC(=O)NCCN4CCOCC4)c(=O)c3c2C)cc1,-4.12% (inactive)
7,COc1ccc(-n2c(C)cc(C(=O)CN3C(=O)NC4(CCc5ccccc54)C3=O)c2C)cc1 (stereo not drawn),-85.6% (active)
8,O=C(COC(=O)Cc1ccccc1F)NCCc1ccccc1,6.36% (inactive)
9,Cc1ccc2c(C)c(C(=O)N(C)Cc3ccncn3)oc2c1C,13.6% (inactive)
10,Cc1ccc(-c2ccc(CN3C(C(C)C)C(=O)N(Cc4cn(CCC5OCCCO5)nn4)CCS3(=O)=O)cc2)cc1 (stereo not drawn),13% (inactive)
11,O=[N+]([O-])c1ncc(Br)cc1Nc1ccccc1,-71.2% (active)
12,COc1ccc(OCCCCN2CCC(C)CC2)cc1,-29.3% (inactive)
13,O=C(COC(=O)c1ccccc1NC(=O)c1ccco1)Nc1ccc2c(c1)OC(F)(F)O2,22.1% (inactive)
14,O=C(c1ccc(Cn2cc([N+](=O)[O-])cn2)o1)N1CCCC1,13.7% (inactive)
15,Cc1ccc2c(c1)C1CN(C)CCC1N2S(=O)(=O)c1cccc(F)c1 (stereo not drawn),-15.5% (inactive)
16,COc1ccc(C)cc1S(=O)(=O)NC1CCCCC1,-4.98% (inactive)
17,O=C(N[C@H]1CC[C@H](CC(=O)N2CCCCC2)O[C@@H]1CO)c1cccc(F)c1,34.1% (inactive)
18,Cc1cc2ccccn2c1C(=O)c1cccc(S(=O)(=O)N2CCOCC2)c1,-17.1% (inactive)
19,CC(=O)N=c1ncn(CC(COC(C)=O)OC(C)=O)c2nc[nH]c12 (stereo not drawn),-17.6% (inactive)
20,CC1(C(=O)Nc2ccccc2Br)CCN1C(=O)CC1CC1 (stereo not drawn),13.2% (inactive)

row,Compound,activity change
1,CN(C(=O)c1cccc(NC(=O)Cc2cccc(NC(=O)C3CCCN(C(=O)C4CC4)C3)c2)c1)C1CCC1 (stereo not drawn),0% (inactive)
2,CCCn1c(=N)n(CC(=O)c2ccc(Cl)c(Cl)c2)c2ccccc21,-91.6% (active)
3,CCCOC(=O)c1ccc(N2C(=O)c3ccccc3C2=O)cc1,17.6% (inactive)
4,Cc1cc(C)n2nc(SCC(=O)NC(=O)NCc3ccco3)nc2n1,34.3% (inactive)
5,O=C(O)CCn1cc(/C=C/C(=O)c2ccc(Cl)cc2)c(-c2cccc(Br)c2)n1,-96.6% (active)
6,O=[N+]([O-])c1ccccc1S(=O)(=O)Nc1cccc2cccnc12,-99.8% (active)
7,CN1CCN(C(=O)c2ccccc2NC(=O)COc2ccccc2Cl)CC1,7.63% (inactive)
8,Cc1cccc(N(C(=O)c2csnn2)C(C(=O)NCc2ccccc2)c2ccncc2)c1 (stereo not drawn),-12.7% (inactive)
9,O=P(O)(CP(=O)(c1ccccc1)c1ccccc1)c1ccccc1O,-5.18% (inactive)
10,COc1ccc(C(=O)/C=C/c2cccnc2)c(OC)c1,-96.6% (active)
11,OC[C@@H]1CN(Cc2cccs2)C[C@H](n2cnc3c(NC4CCCC4)ncnc32)O1,-3.1% (inactive)
12,CC1=C(C(=O)OCc2ccccc2)C(c2ccc(C(F)(F)F)cc2)NC(=O)N1CCCCCC(=O)O (stereo not drawn),5.05% (inactive)
13,Cc1ccc(OCCC(=O)OCC(=O)N2c3ccccc3NC(=O)C2(C)C)cc1,11% (inactive)
14,CCn1cc(C(=O)NCC2CCCO2)c(=O)c2cc(S(=O)(=O)N3CCCCC3)ccc21 (stereo not drawn),-22.1% (inactive)
15,CNC(=O)C[C@H]1C(=O)N(c2ccc(OC)cc2)C[C@@H]1Cc1ccccc1,-12.1% (inactive)
16,Cc1c(NC(=O)COC(=O)/C=C/c2cccc(F)c2)c(=O)n(-c2ccccc2)n1C,-1.18% (inactive)
17,CC(C)(C)C(=O)Nc1cccc(-c2ccc[nH]2)n1,-1.09% (inactive)
18,C/C(=N\Nc1ccccc1)c1cccs1,40.5% (inactive)
19,COc1cccc(C=CC(=O)C=CC=Cc2ccccc2)c1,-59.4% (active)
20,OC(c1ccc(Cl)c(F)c1)c1ncc(-c2ccccc2Cl)[nH]1 (stereo not drawn),1.76% (inactive)

row,Compound,activity change
1,CSCCC(NC(=O)C1CCC(C)CC1)C(=O)NCc1ccco1 (stereo not drawn),-25.5% (inactive)
2,COC(=O)CCc1sc(Nc2ccc(Br)cc2)nc1-c1ccc(OC)cc1,-13.7% (inactive)
3,CCCc1cc(=O)[nH]c(SCC(=O)N2CCN(S(=O)(=O)c3ccc(C)cc3C)CC2)n1,0% (inactive)
4,O=C(Nc1ccncc1)c1ccc(Cl)c([N+](=O)[O-])c1,-64.8% (active)
5,O=C(CSc1cccc[n+]1[O-])c1ccc(Cl)cc1,-5.03% (inactive)
6,CCc1ccccc1OCC(=O)Nc1ccc2c(c1)OCCO2,-6.79% (inactive)
7,CC(NC(=O)c1ccc(N2CCNCC2)c([N+](=O)[O-])c1)C12CC3CC(CC(C3)C1)C2 (stereo not drawn),-72.6% (active)
8,OCCC1CN(Cc2ccc3nsnc3c2)CCN1C1CCCCC1 (stereo not drawn),36.7% (inactive)
9,Clc1cc(NC2CCCCC2)ncn1,35.9% (inactive)
10,COc1ccc(CNC(=O)C2(CC3CC(c4ccccc4)=NO3)CCN(C(=O)c3cccc(O)c3)CC2)cc1 (stereo not drawn),-61.2% (active)
11,COCCNC(=O)C(c1ccc(C)o1)N(Cc1cccs1)C(=O)c1snc(C(N)=O)c1N (stereo not drawn),18.9% (inactive)
12,COc1ccccc1C(=O)NC(CCSC)C(=O)N1CCN(C/C=C/c2ccccc2)CC1 (stereo not drawn),-8.53% (inactive)
13,Cc1cc2oc(C(=O)Nc3c(C)n(C)n(-c4ccccc4)c3=O)c(C)c2cc1Cl,0% (inactive)
14,Cc1nc(-c2ccc(F)cc2)c(CC(=O)Nc2cccc(S(=O)(=O)N3CCOCC3)c2)s1,-11.9% (inactive)
15,COc1ccc(CC(=O)Nc2nc(-c3ccc(F)c(F)c3)cs2)cc1OC,-67.5% (active)
16,CCOC(=O)N/N=C/c1cccnc1,33.8% (inactive)
17,Cc1cc(C)cc(NC(=O)C2CCCN(S(=O)(=O)c3ccc4[nH]c(=O)ccc4c3)C2)c1 (stereo not drawn),-11.9% (inactive)
18,O=C1CCNCCN1[C@H](CO)Cc1ccccc1,17.5% (inactive)
